One assay relates to Es-2. The experiment in a line: Primary qHTS to identify gynecologic anti-cancer compounds using libraries of approved drugs and bioactive compounds (AID 1345084). Note: nearly all actives have a fitted effect of over 55% in size. Note: potency is the fitted concentration of half-maximal effect. Conditions: Gynecologic cancer cell panel viability, ATPlite luminescence, 48 h; series mostly up to 57.5 µM. Summed up: (§1)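 Five-point cytotoxicity, 48 h drug exposure at 37 C, 5% CO2, on cells seeded 16 h beforehand. ATP content read by ATPlite luminescence.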
(In qHTS, concentration-response curves come from the screen itself.)

The subject of another assay is HeLa. Described as above. Conditions: Gynecologic cancer cell panel viability, ATPlite luminescence, 48 h; series mostly up to 57.5 µM. In short, it runs like this:
as §1
(ATP-based viability assays read luminescence as a measure of living cells.)

Another assay has as its system Hek293T. The assay is described as above. Conditions: Gynecologic cancer cell panel viability, ATPlite luminescence, 48 h, control line for the selectivity index; series mostly up to 57.5 µM. In short, it runs like this:
as §1

The test system of a further assay is JEG-3. The description is as above. Conditions: Gynecologic cancer cell panel viability, ATPlite luminescence, 48 h; series mostly up to 57.5 µM. Summed up: as §1
For the next assay, the system named is OV90. The description is as above. Conditions: Gynecologic cancer cell panel viability, ATPlite luminescence, 48 h; series mostly up to 57.5 µM. In short, it runs like this:
as §1

In the next assay the test system is PA-1. The description is as above. Conditions: Gynecologic cancer cell panel viability, ATPlite luminescence, 48 h; series mostly up to 57.5 µM. Summed up: as §1
The subject of a further assay is SKOV3. The description is as above. Conditions: Gynecologic cancer cell panel viability, ATPlite luminescence, 48 h; series mostly up to 57.5 µM. Summed up:
as §1

A further assay has as its system Tov-21-G. Described as above. Conditions: Gynecologic cancer cell panel viability, ATPlite luminescence, 48 h; series mostly up to 57.5 µM. Summed up:
as §1

The subject of another assay is Tov112D. Described as above. The following applies: Gynecologic cancer cell panel viability, ATPlite luminescence, 48 h; series mostly up to 57.5 µM. Summed up:
as §1

The nature of assay [1]: Drug repurposing screens with cells derived from glioblastoma tumor samples (AID 1345199). For activity, negative = cell killing: % is set by controls: 0 for no effect and ±100 for the full control effect. Note: nearly all actives have a fitted effect of over 40% in size. Note: potency is the fitted concentration of half-maximal effect. Conditions: GBM patient neurospheres viability, ATP luminescence, 48 h. In short, it runs like this: (§2)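 Four patient lines of CD133+ GBM neurospheres were screened at several concentrations; hits were retested in those lines plus three slower-growing GBM lines, using 48-hour treatment and ATP-based viability.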

The next assay deals with astro. The assay is described as above. The following applies: viability, ATP luminescence, 48 h; series mostly up to 45.9 µM. In short, it runs like this:
as §2

Assay [2] in a line: qHTS assay to identify inhibitors of the type 1 interferon - major histocompatibility complex class I in skeletal muscle: Counter screen cell viability and HiBit confirmation (AID 1347412). Note: % is set by controls: 0 for no effect and ±100 for the full control effect; nearly all actives have a fitted effect of over 60% in size. Conditions: iHSKM muscle cells + IFN-b, HiBiT or CellTiter-Glo, 24 h; Potency: HiBiT unless noted; Viability, at 45.9 µM (top of the series). Summed up:
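Duplicate plates, pinned identically: one read for HiBiT-tagged endogenous HLA-B luminescence, the other for ATP-content viability via CellTiter Glo. Cells were genome-engineered human myoblasts given 4 ng/ml IFN-b; compounds 12-pt, 1:3 from 46 uM final; 24 hr exposure.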

Assay [3] deals with Nuclear receptor subfamily 1 group I member 2 (Rattus norvegicus) (UniProt Q9R1A7). The experiment in a line: qHTS assay for small molecule activators of the rat pregnane X receptor (rPXR) signaling pathway (AID 651751; call rule not given here; note: 0% is about no effect). The following applies: rPXR reporter cells, luciferase (One-Glo), 24 h.
Chain of Nuclear receptor subfamily 1 group I member 2 (Rattus norvegicus) (Q9R1A7 whole entry, looked up): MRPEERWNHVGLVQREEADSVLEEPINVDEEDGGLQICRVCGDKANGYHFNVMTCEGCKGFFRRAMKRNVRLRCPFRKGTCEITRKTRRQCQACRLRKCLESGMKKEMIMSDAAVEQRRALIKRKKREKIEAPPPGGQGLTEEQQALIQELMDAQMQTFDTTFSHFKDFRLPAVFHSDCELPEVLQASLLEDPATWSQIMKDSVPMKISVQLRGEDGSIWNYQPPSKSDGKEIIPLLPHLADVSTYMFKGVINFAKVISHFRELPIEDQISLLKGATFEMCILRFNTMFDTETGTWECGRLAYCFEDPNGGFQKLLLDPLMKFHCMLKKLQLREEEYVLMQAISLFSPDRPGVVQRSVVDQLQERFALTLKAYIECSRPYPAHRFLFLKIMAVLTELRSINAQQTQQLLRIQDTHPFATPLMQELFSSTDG
Setting [4] is: at 45.9 µM (top of the series), tumour line B.
The mark [5] stands for this setting: at 45.9 µM (top of the series), tumour line D.
[6] abbreviates: at 46 µM (top of the series), tumour line A.
The mark [7] stands for this setting: at 46.1 µM (top of the series), tumour line C.
The mark [8] stands for this setting: at 20 µM (top of the series), tumour line C.
[9] abbreviates: at 21.2 µM (top of the series), tumour line B.
Where [10] appears, read: at 21.2 µM (top of the series), tumour line D.

“And” between values parts separate entries of the source, which are not always exact repeats. Identical values can stand only once. A number with no mark means an inactive call. Inconclusive results are not listed. The source made the active and inactive calls. Unless noted, calls come from the whole dose curve; as a rule, active = well fitted curve in the direction sought with a large enough effect; inconclusive = small, poorly fitted or top-dose-only effect, or another doubt; inactive = no such curve, though single readings can be large; an effect the other way counts as inactive or inconclusive.

In the case of `CCN1CCCC1=O`, the Potency entry in the assay on Es-2, with HeLa, with Hek293T, in the assay with JEG-3, with OV90 and with PA-1 was “inactive” each time. Also, the Potency entry in the assay with SKOV3, in the assay on Tov-21-G, in the assay with Tov112D and in the assay with astro was “inactive” throughout. Also, the activity, negative = cell killing in [1] (setting [4]) was -8.97%; in assay [1] (setting [5]), 9.06%; in assay [1] (setting [6]), -27.1%; in assay [1] (setting [7]), 2.13%.

For the molecule `Cc1c(F)c(N2CCNC(C)C2)cc2c1c(=O)c(C(=O)O)cn2C1CC1` (centres undefined), the Potency entry with Es-2, in the assay with HeLa, with Hek293T, in the assay with JEG-3, with OV90 and in the assay with PA-1 was “inactive” each time. In addition, the Potency result with SKOV3, in the assay on Tov-21-G, with Tov112D and in the assay with astro was “inactive” in each case. The activity, negative = cell killing is -3.48% in assay [1] (setting [4]), 3.74% in assay [1] (setting [5]), -33% in [1] (setting [6]) and -2.18% in assay [1] (setting [7]).

As for `CC(=O)OCC(=O)[C@@]1(O)CC[C@H]2[C@@H]3CCC4=CC(=O)C=C[C@]4(C)[C@H]3[C@@H](O)C[C@@]21C`, the Potency entry with Es-2, with HeLa, with Hek293T, in the assay on JEG-3, with OV90 and in the assay with PA-1 was “inactive” each time. In addition, the Potency result (in the assay on SKOV3; with Tov-21-G; in the assay on Tov112D; in the assay on astro; in assay [2]) was “inactive” each time. The activity, negative = cell killing was -3.24% in [1] (setting [4]), -10.4% in [1] (setting [5]), -4.22% in assay [1] (setting [6]) and 5.52% in assay [1] (setting [7]).

Regarding `CCCC(=O)Nc1ccc(OCC(O)CNC(C)C)c(C(C)=O)c1` (centres undefined), the Potency entry with Es-2, in the assay with HeLa, in the assay on Hek293T, in the assay on JEG-3, in the assay with OV90 and with PA-1 was “inactive” in each case. In addition, the Potency entry with SKOV3, in the assay with Tov-21-G, in the assay with Tov112D and in the assay with astro was “inactive” throughout. In addition, the activity, negative = cell killing is -9.42% in [1] (setting [8]), -3.87% in assay [1] (setting [9]) and 11% in assay [1] (setting [10]).

Take `CC1=C(C(=O)O)N2C(=O)[C@@H](NC(=O)[C@H](N)c3ccc(O)cc3)[C@H]2SC1`: the Potency entry in the assay on Es-2, with HeLa, in the assay on Hek293T, in the assay with JEG-3, in the assay on OV90 and in the assay with PA-1 was “inactive” each time. Moreover, the Potency entry in the assay on SKOV3, in the assay with Tov-21-G, with Tov112D and in the assay with astro was “inactive” each time. The activity, negative = cell killing was -0.623% in [1] (setting [8]), -10.2% in [1] (setting [9]) and -21.8% in [1] (setting [10]).

Take `COc1cc(N)c(Cl)cc1C(=O)NC1CCN(CCCOc2ccc(F)cc2)CC1OC` (centres undefined): the Potency entry in the assay with Es-2, in the assay on HeLa, in the assay with Hek293T, with JEG-3, in the assay with PA-1 and in the assay with SKOV3 was “inactive” in each case. The Potency entry in the assay with Tov-21-G, with Tov112D and with astro was “inactive” throughout. The figures for the Potency (in the assay with OV90; in assay [1] (tumour line A)) were 25.1 µM (active) and 5.62 µM (active), respectively. Besides, the activity, negative = cell killing is -1.31% in assay [1] (setting [8]) and -11.4% in assay [1] (setting [9]).

`NCCc1ccn[nH]1`: the Potency entry with Es-2, with HeLa, in the assay with Hek293T, in the assay on JEG-3, in the assay on OV90 and in the assay with PA-1 was “inactive” each time. The Potency result in the assay with Tov-21-G, in the assay on Tov112D and in the assay with astro was “inactive” each time. For the same molecule, the activity, negative = cell killing was -4.24% in assay [1] (setting [8]); -2.24% in [1] (setting [9]); 2.99% in assay [1] (setting [10]); -21.3% in assay [1] (at 21.3 µM (top of the series), tumour line A).

With `OC[C@H]1O[C@@H](n2cnc3c(=S)nc[nH]c32)[C@H](O)[C@@H]1O`, the Potency with Es-2 was 3.55 µM (active); in the assay with HeLa, 3.16 µM (active); with Hek293T, 10 µM (active); in the assay on JEG-3, 2.51 µM (active); with OV90, 8.91 µM (active); with PA-1, 5.01 µM (active). Moreover, the Potency in the assay with Tov-21-G is 0.891 µM (active); in assay [1] (tumour line A), 1.41 µM (active). The Potency entry with SKOV3 and in the assay with astro was “inactive” each time. In addition, the activity, negative = cell killing in assay [1] (setting [4]) was -25.4%.

Turning to `CC/C(=C(/CC)c1ccc(O)cc1)c1ccc(O)cc1`, the Potency entry in the assay with Es-2, with HeLa, in the assay with Hek293T, with JEG-3, in the assay with OV90 and in the assay with PA-1 was “inactive” each time. Moreover, the Potency entry in the assay on SKOV3, in the assay on Tov-21-G and in the assay with Tov112D was “inactive” in each case. The activity, negative = cell killing in [1] (setting [4]) is -24.8%; in [1] (setting [7]), -3.33%. Further, the Potency in assay [1] (tumour line A) is 14.1 µM (active). Besides, the max response in [3] is 1.62% and -5.34%.

Source of the values: PubChem BioAssay (NCATS).
